Measles CPE: protection of cells from measles virus; Measles virus-infected cells, CPE protection, absorbance; protection (pct of control), % at 4 µM; 140,000 compounds, 1.5% hits; AID 841; in the data active = protection mostly above about 24%, no sharp cut-off; inactive = mostly below about 26%
CYP2C9 inhib: blocks human cytochrome P450 2C9; P11712; CYP2C9 Supersomes, luciferin-H conversion, luminescence; inhibition, % at 5 µM; 96,000 compounds, 20% hits; AID 777;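 active = blocking of liver enzyme CYP2C9 beyond about 50% at 5 µM, limit read from the data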
Target sequence (P11712 whole entry, looked up): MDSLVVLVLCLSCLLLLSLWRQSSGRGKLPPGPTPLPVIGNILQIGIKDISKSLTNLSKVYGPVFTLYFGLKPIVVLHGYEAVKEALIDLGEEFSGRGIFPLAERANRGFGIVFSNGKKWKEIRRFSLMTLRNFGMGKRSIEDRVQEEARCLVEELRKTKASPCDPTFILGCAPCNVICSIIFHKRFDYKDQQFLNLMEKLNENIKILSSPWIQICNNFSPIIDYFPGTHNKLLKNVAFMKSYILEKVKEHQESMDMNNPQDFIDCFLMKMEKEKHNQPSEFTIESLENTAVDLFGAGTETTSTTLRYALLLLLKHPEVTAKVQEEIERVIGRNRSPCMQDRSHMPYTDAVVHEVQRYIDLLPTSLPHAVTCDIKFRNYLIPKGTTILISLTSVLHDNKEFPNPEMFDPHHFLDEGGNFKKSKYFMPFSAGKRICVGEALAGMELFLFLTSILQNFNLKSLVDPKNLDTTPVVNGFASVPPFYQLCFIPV
CYP2C9 activ: CYP2C9 (human) activation; recombinant CYP2C9, luciferin-H conversion, luminescence; hits give high values; factor 1 = untreated enzyme, 0 = blocked; activation factor at 5 µM; 96,000 compounds, 1.4% hits; AID 1024;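 active = activation factor of 2 or more for CYP2C9 at a 5 µM dose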
CYP2C19 inh: inhibitors of human CYP2C19; P33261; CYP2C19 Supersomes, luciferin-H EGE luminescence, 30 min; inhibition, % at 5 µM; 96,000 compounds, 21% hits;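 active = CYP2C19 inhibition above a set limit at 5 µM in the primary screen, cut at about 50% in these data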
CYP2C19 activ: activators of human cytochrome P450 2C19 | activation factor at 5 µM | P33261 | 96,000 tested, under 10 active | recombinant CYP2C19, luciferin-H EGE luminescence; hits give high values; 0 = fully inhibited enzyme, 1 = untreated enzyme | AID 1025;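 active = activation factor of at least 2 at 5 µM in the primary screen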
Hits are given with their value; – = inactive; · = no result shown. A selection: hits, their analogues and other compounds. The true share with any hit is near 22%.

SMILES	Measles CPE	CYP2C9 inhib	CYP2C9 activ	CYP2C19 inh	CYP2C19 activ
COc1ccc(C(=O)NCc2ccccc2)cc1S(=O)(=O)N1CCCc2ccccc21	–	55	–	–	–
Cc1[nH]c2ccccc2c1C(=O)CN1CCCCC1C (centres undefined)	–	–	–	–	–
O=C1CSc2ccc(C(=O)N3CCN(c4ccccn4)CC3)cc2N1	–	–	–	–	–
O=C(c1ccco1)N1CCN=C1SCc1c(F)cccc1Cl	–	–	–	–	–
Cc1cc(C)c(NC(=O)CSc2nnc(SCC(=O)Nc3c(C)cc(C)cc3C)n2N)c(C)c1	–	–	–	68	–
COc1ccc(S(=O)(=O)Nc2ccc(Oc3ncccn3)c(Cl)c2)cc1	–	98.3	–	99.7	–
Cc1cc(C)cc(OCC(=O)N(Cc2cccs2)C2CCS(=O)(=O)C2)c1 (centres undefined)	–	54	–	82	–
CC(C)n1c(C(O)c2ccc3c(c2)OCO3)nc2ccccc21 (centres undefined)	–	53	–	98	–
Cc1cccc(NC(=O)C(=O)NCc2ccccn2)c1	–	–	–	–	–
O=C(CN1C(=O)NC2(CCCc3ccccc32)C1=O)Nc1cccc(S(=O)(=O)N2CCCCC2)c1 (centres undefined)	–	·	·	·	·
Cn1c(=O)n(C)c2cc(S(=O)(=O)Nc3ccccc3O)ccc21	–	59	–	83	–
CCOC(=O)c1ccoc1CSCc1ccc(C(=O)OC)o1	–	72	–	–	–
O=[N+]([O-])c1cc(C(F)(F)F)ccc1NCCCCNS(=O)(=O)c1ccc(Cl)cc1	–	·	·	·	·
CCOc1ccc(NC2=NC(C(=O)NCc3ccccc3)CC(=O)N2)cc1 (centres undefined)	–	–	–	62	–
COc1ccccc1NS(=O)(=O)c1ccc2c(c1)n(C)c(=O)n2C	–	–	–	72	–
CCN1CCN(Cc2nc3c(c(=O)n(C)c(=O)n3C)n2C(C)C(C)=O)CC1 (centres undefined)	–	–	–	68	–
CC(=O)C1=C(C)NC(SCC(=O)c2ccc(Cl)c(Cl)c2)=C(C#N)C1c1ccco1 (centres undefined)	·	93	–	77	–
CC(CC1C(C#N)=C(N)SC(N)=C1C#N)c1ccccc1 (centres undefined)	–	97.9	–	91.9	–
CCC(c1nnnn1C1CCCC1)N1CCN(c2ccccc2)CC1 (centres undefined)	–	–	–	–	–
CCOC(=O)C(C(=O)OCC)C1CCS(=O)(=O)C1 (centres undefined)	–	·	·	·	·
CC(C)(C)SCCNC(=O)CSCc1ccc([N+](=O)[O-])cc1	–	–	–	–	–
COC(=O)c1c(F)c(F)c(NCCO)c(F)c1F	–	–	–	–	–
O=C1CCCc2[nH]nc(-c3cccnc3)c21	–	–	–	–	–
Cc1noc(/C=C/NCc2cccnc2)c1S(=O)(=O)N(C)CC(=O)N1CCc2ccccc21	–	78	–	–	–
C=CCn1c(=O)/c(=C/c2ccc(Cl)cc2)s/c1=C(/C#N)c1nnc2n1CCCCC2	–	78	–	–	–
SMILES	Measles CPE	CYP2C9 inhib	CYP2C9 activ	CYP2C19 inh	CYP2C19 activ
COc1ccc(/C=C(/NC(=O)c2ccccc2)c2nc3ccc(Cl)cc3[nH]2)cc1OC	–	·	·	·	·
O=C(CCC(=O)N(c1ccccc1)C(C(=O)NC1CCCC1)c1ccncc1)Nc1cccnc1 (centres undefined)	–	–	–	70	–
COc1ccc(NC(=O)c2ccccc2NC(=O)COc2ccccc2)cc1	–	51.7	–	–	–
COc1ccc(S(=O)(=O)N(CC(=O)O)Cc2ccccc2)cc1OC	–	–	–	–	–
CN(C1CCCCC1)S(=O)(=O)c1ccc(S(=O)(=O)N2CCN(C(=O)c3ccccc3F)CC2)cc1	–	–	–	–	–
O=S(=O)(NCCc1csc(-c2cccnc2)n1)c1ccc(Cl)s1	–	83	–	80	–
COc1ccc(C2C(C(=O)Nc3ccc(F)cc3)=C(C)Nc3nc(CCCO)nn32)cc1 (centres undefined)	–	–	–	–	–
O=C(CCC(=O)NNC(=O)Nc1ccc(Cl)cc1)NCc1ccccc1	–	–	–	–	–
COC(=O)[C@H]1C[C@@H]1[C@H](NC(=O)c1cc(C)on1)c1ccccc1	–	·	·	·	·
N#Cc1c(NC(=O)CSc2n[nH]c(N)n2)oc(-c2ccccc2)c1-c1ccccc1	–	51.3	–	–	–
Cc1cc2n(n1)C(c1ccccc1)CC(c1ccc(Br)cc1)=N2 (centres undefined)	–	·	·	·	·
COCCNC(=O)Cn1c(=O)n(C)c2ccccc21	–	–	–	–	–
Cc1sc2ncnc(SCC(=O)NC(=O)NCc3ccco3)c2c1C	–	–	–	–	–
O=C(Nc1cccc(S(=O)(=O)N2CCOCC2)c1)c1ccco1	–	–	–	75.0	–
COc1ccc(S(=O)(=O)N2CCC(C(=O)NCc3ccccn3)CC2)cc1Cl	–	–	2.2	–	–
CCn1c2ccccc2c2nnc(SCC(=O)NCCOC)nc21	–	–	–	55	–
CN(C)S(=O)(=O)c1ccc(N2CCCC2)c(C(=O)NC(c2ccccc2)c2ccccc2)c1	–	54	–	–	–
COc1ccc(C(=O)Cn2c(C(=O)/C=C/c3ccccc3)nc3ccccc32)cc1	–	–	–	–	–
OC(c1ccc2c(c1)OCO2)c1nccc2ccccc12 (centres undefined)	–	–	–	95	–
Cn1nnnc1P(=O)(c1ccccc1)c1ccccc1	–	–	–	–	–
Cc1cc(/C=N/n2cnnc2)c(C)n1-c1cc(Cl)ccc1Cl	–	79	–	100	–
CCn1c(Cc2ccccc2)nnc1SCC(=O)Nc1ccc(N2CCOCC2)c(Cl)c1	–	58	–	80	–
CC(=O)c1c(C)n(C)c2ccc(O)cc12	39.2	–	–	–	–
CC12CCC(c3c(C(=O)Nc4nccs4)nn(-c4ccccc4)c31)C2(C)C (centres undefined)	–	74	–	–	–
CC(=O)Nc1ccc(S(=O)(=O)N2CCN(C)CC2)cc1	–	–	–	–	–
SMILES	Measles CPE	CYP2C9 inhib	CYP2C9 activ	CYP2C19 inh	CYP2C19 activ
CSCCC(NS(=O)(=O)c1ccc(Cl)cc1)C(=O)OCC(=O)N1CCOCC1 (centres undefined)	–	·	·	·	·
CCOC(=O)CSc1ncc(OC)c(Sc2ccc(OC)cc2)n1	–	84	–	–	–
COc1ccccc1C(=O)Nc1ccc(C2=NNC(=O)CC2C)cc1 (centres undefined)	–	·	·	·	·
Cc1csc(NC(=O)c2ccoc2C)n1	–	80.0	–	100.0	–
O=C(NCN1CCc2ccccc2C1)c1cnccn1	–	–	–	–	–
O=C(COC(=O)c1cc(S(=O)(=O)N2CCOCC2)ccc1Cl)Nc1ccc2c(c1)OCO2	–	61.1	–	68.3	–
COc1nc(OC/C(N)=N/O)nc(N2CCOCC2)n1	–	–	–	–	–
O=C(CN1CCc2ccccc2C1)c1cccs1	–	–	–	92	–
O=C(O)c1ccc(COc2c(F)c(F)c(F)c(F)c2F)o1	–	·	·	·	·
C=CCSC1=C(C#N)C(c2ccccc2OC)CC(=O)N1 (centres undefined)	–	–	–	–	–
Cc1cccc(-c2noc(CCCOc3ccc(Cl)cc3Cl)n2)c1	–	–	–	–	–
CCCOC(=O)c1ccc(NC(=O)c2cc(OC)c(OC)c(OC)c2Br)cc1	–	65.0	–	74.4	–
COc1cc(C(=O)NCCOc2cccc(C)c2)c(Br)c(OC)c1OC	–	–	–	51.7	–
COc1ccc(N2CCN(c3oc(COc4ccccc4Cl)nc3C#N)CC2)cc1	–	56	–	–	–
CCOc1ccc(N2CSC3=C(C#N)C(c4ccco4)CC(=O)N3C2)cc1 (centres undefined)	–	–	–	–	–
CCOC(=O)N1CCN(C(=O)CSCC(=O)Nc2nc(-c3ccc4c(c3)OCO4)cs2)CC1	–	73.1	–	–	–
Cc1nn(Cc2ccccc2Cl)c(C)c1C(=O)N1CCN(c2ccccc2)CC1	–	72	–	62	–
CCOC(=O)COc1ccc(S(=O)(=O)N2CCN(c3ccccc3)CC2)cc1	–	·	·	·	·

Assay outcomes from PubChem BioAssay.
